# Measurements as given in PubChem BioAssay AID1159580 (chemical genetic matrix, 2015).
# In all, about 5,500 compounds went through this assay and about 2,000 (36%) were called active. Roughly 18% stayed inconclusive and do not appear here. The list shows a part of the results. Values without a mark were called inactive. Cut-off read from the data, not from the text of the source: active = normalized growth mostly below about 0.91 (no sharp cut-off); inconclusive = no clear call, values can overlap the other calls; inactive = mostly above about 0.92.
# Assay: chemical genetic growth profiling, strain panel (AID 1159580);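 note: tested at 20 µM; growth read once vehicle control cultures reached saturation at 30 °C; 1 = growth at the plate median or of vehicle wells; lower values mean less growth of the strain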
# Details: S. cerevisiae deletion strains, growth OD
smiles,measurement,setting,value
Cc1c(C)c(C)c(C(O)c2ccccc2)c(C)c1C (stereo unspecified),normalized growth,"locus YAR019C, strain CDC15, active compounds read low",1
same,normalized growth,"locus YBL105C, strain PKC1, active compounds read low",1.01
same,normalized growth,"locus YBR135W, strain CKS1, active compounds read low",1
same,normalized growth,"locus YBR136W, strain MEC1, active compounds read low",1
same,normalized growth,"locus YBR160W, strain CDC28, active compounds read low",1.01
same,normalized growth,"locus YDL017W, strain CDC7, active compounds read low",1.01
same,normalized growth,"locus YDL028C, strain MPS1, active compounds read low",1
same,normalized growth,"locus YDL101C, strain DUN1, active compounds read low",0.998
same,normalized growth,"locus YDL108W, strain KIN28, active compounds read low",1.01
same,normalized growth,"locus YDL132W, strain cdc53, active compounds read low",0.998
same,normalized growth,"locus YDL214C, strain PRR2, active compounds read low",0.858
same,normalized growth,"locus YDR052C, strain DBF4, active compounds read low",0.989
same,normalized growth,"locus YDR054C, strain cdc34, active compounds read low",0.991
same,normalized growth,"locus YDR226W, strain ADK1, active compounds read low",0.993
same,normalized growth,"locus YDR477W, strain SNF1, active compounds read low",0.846
same,normalized growth,"locus YER123W, strain YCK3, active compounds read low",0.786
same,normalized growth,"locus YER133W, strain GLC7, active compounds read low",0.843
same,normalized growth,"locus YFL009W, strain cdc4, active compounds read low",0.994
same,normalized growth,"locus YFL029C, strain CAK1, active compounds read low",1
same,normalized growth,"locus YFR003C, strain YPI1, active compounds read low",1
same,normalized growth,"locus YFR019W, strain FAB1, active compounds read low",0.868
same,normalized growth,"locus YFR028C, strain CDC14, active compounds read low",0.997
same,normalized growth,"locus YGR040W, strain KSS1, active compounds read low",0.862
same,normalized growth,"locus YGR052W, strain FMP48, active compounds read low",0.75
same,normalized growth,"locus YGR092W, strain DBF2, active compounds read low",0.703
same,normalized growth,"locus YHR030C, strain SLT2, active compounds read low",0.442 (active)
same,normalized growth,"locus YHR079C, strain IRE1, active compounds read low",0.742
same,normalized growth,"locus YHR082C, strain KSP1, active compounds read low",0.779
same,normalized growth,"locus YHR205W, strain SCH9, active compounds read low",0.775
same,normalized growth,"locus YIL147C, strain SLN1, active compounds read low",1.01
same,normalized growth,"locus YJL095W, strain BCK1, active compounds read low",0.602
same,normalized growth,"locus YJL128C, strain PBS2, active compounds read low",0.914
same,normalized growth,"locus YJL157C, strain FAR1, active compounds read low",0.884
same,normalized growth,"locus YJR016C, strain ILV3, active compounds read low",1
same,normalized growth,"locus YJR066W, strain TOR1 (second series), active compounds read low",0.84
same,normalized growth,"locus YJR066W, strain TOR1, active compounds read low",0.817
same,normalized growth,"locus YKL048C, strain ELM1, active compounds read low",0.867
same,normalized growth,"locus YKL067W, strain YNK1, active compounds read low",0.873
same,normalized growth,"locus YKL101W, strain HSL1, active compounds read low",0.781
same,normalized growth,"locus YKL193C, strain SDS22, active compounds read low",1
same,normalized growth,"locus YKL203C, strain TOR2, active compounds read low",0.894
same,normalized growth,"locus YLR113W, strain HOG1, active compounds read low",0.609 (active)
same,normalized growth,"locus YLR133W, strain CKI1, active compounds read low",0.873
same,normalized growth,"locus YLR403W, strain SFP1, active compounds read low",0.847
same,normalized growth,"locus YML070W, strain DAK1, active compounds read low",0.75
same,normalized growth,"locus YMR001C, strain CDC5, active compounds read low",1
same,normalized growth,"locus YMR205C, strain PFK2 (second series), active compounds read low",0.849
same,normalized growth,"locus YMR277W, strain FCP1, active compounds read low",1
same,normalized growth,"locus YNL006W, strain LST8, active compounds read low",1.01
same,normalized growth,"locus YNL020C, strain ARK1, active compounds read low",0.852
same,normalized growth,"locus YNL161W, strain CBK1, active compounds read low",1
same,normalized growth,"locus YNL183C, strain NPR1, active compounds read low",0.696
same,normalized growth,"locus YNL207W, strain RIO2, active compounds read low",1
same,normalized growth,"locus YNL222W, strain SSU72, active compounds read low",0.999
same,normalized growth,"locus YNL307C, strain MCK1 (second series), active compounds read low",0.785
same,normalized growth,"locus YOL078W, strain AVO1, active compounds read low",1
same,normalized growth,"locus YOL136C, strain PFK27, active compounds read low",0.84
same,normalized growth,"locus YOR061W, strain CKA2, active compounds read low",0.844
same,normalized growth,"locus YOR119C, strain RIO1, active compounds read low",0.915
same,normalized growth,"locus YOR231W, strain MKK1, active compounds read low",0.785
same,normalized growth,"locus YOR329C, strain SCD5, active compounds read low",1
same,normalized growth,"locus YPL031C, strain PHO85, active compounds read low",0.806
same,normalized growth,"locus YPL153C, strain RAD53, active compounds read low",0.783
same,normalized growth,"locus YPL204W, strain HRR25, active compounds read low",0.777
same,normalized growth,"locus YPL209C, strain IPL1, active compounds read low",1
same,normalized growth,"locus YPL256C, strain CLN2, active compounds read low",0.67 (active)
same,normalized growth,"locus YPR025C, strain CCL1, active compounds read low",1.01
same,normalized growth,"locus YPR106W, strain ISR1, active compounds read low",0.977
same,normalized growth,"locus YPR111W, strain DBF20, active compounds read low",0.967
same,normalized growth,"strain NNK1, active compounds read low",0.972
same,normalized growth,"strain TSCII, active compounds read low",1
